Screening results deposited in PubChem BioAssay by several laboratories.
A selection: hits, their analogues and other compounds. The true share with any hit is near 3.1%.
PriA SSB inh = blocks PriA binding to SSB C-terminal tail | AlphaScreen SSBct-PriA binding, biotinylated peptide | inhibition, % at 33 µM | 430,000 compounds, 0.6% hits | AID 1272365; in the data active = inhibition mostly above about 37%, no sharp cut-off; inactive = mostly below about 20%;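 note: plate controls were negative control peptide for no effect and reference peptide for full effect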
Bead autofluor = counter-screen for toxin protease inhibitors: compound fluorescence; compound autofluorescence counterscreen, microsphere flow cytometry; active compounds read high; fluorescence intensity (no concentration beside the values); 360,000 compounds, 3.1% hits; in the data active = fluorescence intensity above about 16000; inconclusive = no clear call, values can overlap the other calls
BoNT F protease = blocks Botulinum neurotoxin F light chain protease. Multiplex microsphere protease cleavage assay, flow cytometry. inhibition, % at 10 µM. 360,000 compounds, 0.22% hits. AID 588497; in the data active = inhibition above about 35%, passing the limit was not always enough; inconclusive = no clear call, values can overlap the other calls; note: plate controls were buffer without enzyme for full effect and enzyme alone for no effect
BoNT-A LC inh2 = inhibitors of Botulinum neurotoxin A light chain protease. 360,000 compounds, 0.17% hits. AID 588499. inhibition, % at 10 µM. multiplex microsphere protease substrate cleavage, flow cytometry; note: plate controls were buffer without enzyme for full effect and enzyme alone for no effect
Anthrax LF inh2 = anthrax lethal factor protease inhibition; AID 588501; P15917; 360,000 compounds, 0.12% hits; inhibition, % at 10 µM; multiplex microsphere protease cleavage assay, LF; note: plate controls were buffer without enzyme for full effect and enzyme alone for no effect
Target sequence (P15917 whole entry, looked up): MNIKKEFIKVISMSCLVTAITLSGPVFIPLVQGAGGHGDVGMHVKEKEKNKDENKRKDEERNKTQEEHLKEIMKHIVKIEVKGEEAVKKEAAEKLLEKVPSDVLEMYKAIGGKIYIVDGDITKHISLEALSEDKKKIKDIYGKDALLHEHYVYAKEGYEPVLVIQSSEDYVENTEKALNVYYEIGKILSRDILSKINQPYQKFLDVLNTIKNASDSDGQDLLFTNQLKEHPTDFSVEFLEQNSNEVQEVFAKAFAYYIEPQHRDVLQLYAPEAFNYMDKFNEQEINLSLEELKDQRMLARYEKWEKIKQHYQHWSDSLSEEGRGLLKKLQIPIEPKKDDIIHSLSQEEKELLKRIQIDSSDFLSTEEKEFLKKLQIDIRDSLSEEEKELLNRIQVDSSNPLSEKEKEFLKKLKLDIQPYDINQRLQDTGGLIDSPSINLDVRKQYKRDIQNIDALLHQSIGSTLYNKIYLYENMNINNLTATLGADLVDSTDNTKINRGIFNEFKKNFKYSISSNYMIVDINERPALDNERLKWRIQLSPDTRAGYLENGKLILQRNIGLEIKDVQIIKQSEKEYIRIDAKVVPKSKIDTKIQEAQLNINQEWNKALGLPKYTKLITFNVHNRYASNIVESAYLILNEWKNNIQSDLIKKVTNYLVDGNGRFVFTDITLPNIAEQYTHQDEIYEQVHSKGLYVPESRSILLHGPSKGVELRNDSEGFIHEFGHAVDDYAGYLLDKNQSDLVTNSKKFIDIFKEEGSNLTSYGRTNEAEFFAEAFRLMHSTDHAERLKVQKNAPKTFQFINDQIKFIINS
* = called active by the depositor; ? = inconclusive; . = not tested or not shown. Cut-off read from the data, not from the text of the source, unless noted: active = inhibition above about 30%; inconclusive = no clear call, values can overlap the other calls; inactive = below that.

SMILES	PriA SSB inh	Bead autofluor	BoNT F protease	BoNT-A LC inh2	Anthrax LF inh2
CCOc1ccc(C(=O)NC(=S)Nc2ccc(N3CCC(C)CC3)cc2)cc1[N+](=O)[O-]	-9.9	14746	39.4*	-6.9	-10.6
Cc1ccc2nc(C3CCN(C(=O)c4ccco4)CC3)[nH]c2c1	4.2	23117*	-1.0	0.1	-1.7
S=C(Nc1cccc(Cl)c1)N1CCOCC1	3.5	22806*	1.7	0.9	-2.3
CN(C(=O)CCn1c(=O)oc2ccccc21)c1ccccc1	-11.0	.	.	.	.
COc1ccc2cc3cc(C(=O)NCCCN4CCOCC4)oc3nc2c1	-13.2	2791	-18.9	-0.2	-3.2
CCN1C(=O)C2(C(C#N)=C(N)Oc3n[nH]c(-c4ccccc4)c32)c2ccccc21 (stereo not drawn)	-8.3	16247*	-0.5	0.1	-1.2
CC1Cc2ccccc2N1C(=O)COC(=O)c1cccnc1Cl (stereo not drawn)	-17.2	16252*	1.7	?	-1.6
CCn1c(CSc2nc3ccccc3s2)nnc1SCC(=O)NCC(=O)OC	-8.0	20468*	-0.6	0.2	-2.8
Cc1sc2ncnc(SCC(=O)c3cccs3)c2c1C	-8.6	16770*	-5.2	-1.5	-2.2
O=c1cc(CO)oc(CN2CCCCC2)c1O	-11.0	.	.	.	.
COc1cccc(-n2nnc3c(=O)n(CC(=O)Nc4ccccc4C)cnc32)c1	4.6	6249	6.5	0.1	-5.8
CCc1nc2oc3ccccc3c(=O)c2c(=O)n1-c1ccc(C)cc1	-4.6	.	.	.	.
COc1cc(C(=O)NCCn2ncc3c(=O)n(Cc4cccc(C(F)(F)F)c4)cnc32)cc(OC)c1OC	-17.0	.	.	.	.
OC(CNC1CCCCC1)COC1CCCC1 (stereo not drawn)	-13.0	.	.	.	.
O=C(CSC1CCCC1)Nc1cc(-n2cccn2)ncn1	-12.0	.	.	.	.
Cn1c(=O)[nH]c(=O)c2c1nc(CN1CCOCC1)n2Cc1ccccc1	1.8	15936	1.9	2.1	0.7
Clc1ccc(Cn2c(-c3cccnc3Cl)nc3ccccc32)c(Cl)c1	-5.6	21985*	1.5	?	-1.1
CCc1ccc(OCC(=O)Nc2ccc(S(=O)(=O)N3CCCC3)cc2)c(Br)c1	-11.0	23390*	-4.6	-3.2	-2.3
CN(Cc1nc(-c2ccncc2)no1)S(=O)(=O)c1ccc(Br)cc1	-14.8	2858	-3.8	0.1	-1.3
CC1(C)CC(=O)C(C=NCCN2CCN(C(=O)Cc3ccc(F)cc3)CC2)=C(O)C1	-0.1	19988*	0.2	-1.0	3.3
O=C(NCC1CCCO1)C(c1ccc(F)cc1)N(C(=O)Cn1nnc(-c2ccc(F)cc2)n1)c1cccc(O)c1 (stereo not drawn)	6.2	3388	0.1	-0.4	-0.7
COC(=O)CC1COc2ccccc2N1C(=O)c1ccc(Br)cc1 (stereo not drawn)	-6.1	4286	4.0	0.4	3.6
Cn1ccc2c(-c3ccc(C(N)=O)cc3)cc3c(c21)C1CCC3O1 (stereo not drawn)	.	5374	-4.7	-0.6	-2.1
Cc1nnc2ccc(N3CCN(C(=O)Nc4ccccc4)CC3)nn12	0.0	.	.	.	.
O=C(Nc1nc(-c2ccccn2)cs1)c1ncc(Cl)c(Cl)c1Cl	11.7	3167	-5.0	0.4	-4.0
SMILES	PriA SSB inh	Bead autofluor	BoNT F protease	BoNT-A LC inh2	Anthrax LF inh2
Cc1ccc(S(=O)(=O)Cc2c(C)noc2C)cc1	-5.7	22977*	-3.6	-1.4	-10.5
O=[N+]([O-])c1cc(CN2CCCC2)c2cccnc2c1O	90.2*	2006	-18.1	-3.4	0.2
Cc1nc(SC(C)c2ccccc2)[nH]c(=O)c1CC(=O)NCc1cccnc1 (stereo not drawn)	-10.0	.	.	.	.
Clc1nc(-c2ccccn2)n[nH]1	163.0*	.	.	.	.
O=C(CSC1=NS(=O)(=O)c2cc(Cl)ccc2N1)Nc1ccc(C(F)(F)F)cc1	-14.0	.	.	.	.
COc1ccc(Cl)cc1NC(=O)NCC[C@@H](CCO)c1ccccc1	-10.0	.	.	.	.
Cc1ccc(N2CS(=O)(=O)/C(=C/N(C)C)C2=O)cc1	-8.8	21872*	2.0	2.8	-0.3
C=C1CC2C=C(NC(C)=O)CC(C1)C2 (stereo not drawn)	3.4	22238*	-1.3	-0.4	-3.0
O=c1cc(-c2cccs2)oc2ccc(Cl)cc12	-22.9	22409*	-0.2	-1.3	-0.9
C=CCN1C(=O)[C@]2(c3ccccc31)C1CCCC=C1C(C#N)=C(N)C2(C#N)C#N (stereo partly drawn)	-2.9	20366*	-2.5	?	-8.1
Cc1cccc(OC(=O)N2CCOCC2)c1	-2.9	24289*	-0.5	-1.0	-3.1
Cc1cccc(-n2ncc3c(N4CCCc5ccccc54)ncnc32)c1	-31.5	20241*	-0.2	0.9	-6.4
COC(=O)c1sc2ccccc2c1NC(=O)c1c(F)cccc1F	-1.0	.	.	.	.
O=C(CCSc1ccccc1)Nc1nccs1	-8.7	16866*	-2.2	?	-0.1
Cc1ccc(-c2cn3c(CC(=O)NCc4ccc(F)cc4)csc3n2)cc1	-7.0	.	.	.	.
